High-throughput results deposited in PubChem BioAssay by several laboratories.
The list is not random: actives were taken first. Their share in the collection is about 5.2%.
SMARCA2 activ: activators of SMARCA2 function | MG213 cells, MMTV-luciferase reporter, dexamethasone, overnight | 1% of 370,000 active | AID 652017 | activation, % at 9.1 µM; in the data active = activation above about 7.8%;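 also: 0% = vehicle wells and 100% = reference activator wells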
SKN-1 inh: C. elegans SKN-1 inhibition; C. elegans VP596 Pgst-4::GFP/RFP ratio, acrylamide-induced, 24 h; inhibition, % at 21.8 µM; 0.49% of 360,000 active; AID 624304;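 active = interference check ratio from 0.5 to 1.5 plus GFP to RFP signal ratio inhibition reaching or exceeding a fixed threshold, cut at about 30% in these data, passing the limit was not always enough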
NadD inh: inhibitors of Staphylococcus aureus NadD | 0.78% of 360,000 active | inhibition, % at 20 µM | purified NadD enzyme, colorimetric absorbance read-out; in the data active = inhibition above about 26%
Vif imaging: blocks HIV Vif function | HEK293T cells, Vif self-association by quenched fluorescence, imaging, 24 h | inhibition, % at 7.49 µM | 0.35% of 340,000 active | AID 602346; in the data active = inhibition above about 50%, passing the limit was not always enough
esBAF inh: blocks esBAF chromatin remodeling in mouse ES cells; 2% of 350,000 active; reporter increase, % at 12.5 µM; AID 602393; Bmi1-luciferase knock-in reporter, 24 h; 100% = twice the neutral-well signal; in the data active = activation above about 40%;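 also: 0% = median of the plate's neutral control wells and 100% = double that signal; a rise in the Bmi1 reporter signal indicates esBAF inhibition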
GRIN3A LBD mod: modulators (binders) of human NR3A ligand-binding domain. NR3A LBD differential scanning fluorimetry, Tm shift; 0% = protein alone, 100% = glycine-bound protein. Tm shift relative to glycine control, % at 25 µM. 2.5% of 340,000 active;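 active = melting temperature shift of at least 10% of the positive control shift, at one fixed dose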
Active calls of the source: *; x = no result given.

SMILES	SMARCA2 activ	SKN-1 inh	NadD inh	Vif imaging	esBAF inh	GRIN3A LBD mod
O=C(Cc1ccccc1)Nc1cccc([N+](=O)[O-])c1	0.4	7.5	-4.1	0.5	x	-2.8
CC(C)N1CCc2c(sc(NC(=O)c3cc4cc([N+](=O)[O-])ccc4s3)c2C(N)=O)C1	0.7	12.2	11.7	79.7*	-33.7	10.3*
Brc1ccc(N=C/C=C/C=C/Nc2ccc(Br)cc2)cc1	-0.8	17.3	5.2	9.8	68.2*	0.5
Cc1ccc(NC(=O)c2nnn(CC(=O)Nc3ccccc3)c2N)cc1C	-1.3	4.1	-6.0	35.0	9.8	-5.6
CCCC#Cc1cnc2c(c1)C(=O)N([C@@H](C)CO)C[C@@H](C)[C@@H](CN(C)S(=O)(=O)c1ccccc1)O2	x	x	x	x	-0.1	x
COc1cc(-c2ccc3oc(-c4ccsc4)cc(=O)c3c2)cc(OC)c1OC	-1.5	1.7	-14.7	-1.7	21.4	-5.2
Cc1ccc(S(=O)(=O)N(C)C[C@@H]2OCCCC[C@H](C)Oc3ccc(NC(=O)NC4CCCCC4)cc3C(=O)N([C@@H](C)CO)C[C@@H]2C)cc1	x	x	x	x	-3.0	x
O=C(NC1=NCCS1)c1cccc(F)c1	0.9	9.7	0.7	2.2	x	-0.3
Nc1ccc2c(c1)N1CCN=C1S2	2.4	-14.9	3.2	0.2	-6.1	0.9
O=C(C[C@@H]1C[C@H]2c3cc(NC(=O)Nc4ccccc4F)ccc3O[C@H]2[C@H](CO)O1)NCCc1ccccc1	x	x	x	x	6.6	x
O=C1OCCC1Sc1nc2ccccc2s1 (stereo not given)	0.9	-8.1	3.2	x	4.3	-1.6
COc1ccc(-c2c(C)nn3c(-c4ccccc4)cc(C)nc23)cc1	-0.9	5.6	0.0	8.9	-10.1	15.3*
O=C(O)c1ccc(S(=O)(=O)c2ccc3c(c2)C(=O)N(NC(=O)c2ccncc2)C3=O)cc1	-5.1	-10.4	-1.4	11.2	x	-0.4
CCN=c1scc(-c2ccco2)n1/N=C/c1ccc(O)cc1	-0.1	11.3	9.2	10.7	32.6	3.5
CN(CC(=O)Nc1cccc(F)c1)C(=O)CCCNC(=O)c1ccc(Cl)cc1	0.7	-15.3	-3.1	0.8	53.8*	0.7
Nc1c2c(nc3ccccc13)CCCC2	-3.9	-11.1	-2.4	-3.8	-3.9	-0.6
CO[C@@H]1CN(C)C(=O)c2ccc(NC(=O)c3ccccc3)cc2OC[C@H](C)N(C(C)=O)C[C@H]1C	x	x	x	x	-10.7	x
CCS(=O)(=O)Nc1ccc2c(c1)C(=O)N(C)[C@@H]1CC[C@H](CC(=O)N3CCN(C)CC3)O[C@H]1CO2	x	x	x	x	4.5	x
COc1ccccc1CNC(=O)C[C@@H]1C=C[C@@H](NC(=O)CC2CC2)[C@H](CO)O1	x	x	x	x	-5.4	x
O=C(/C=C/c1ccc(N2CCC(c3ccccc3)=N2)cc1)c1ccccc1	3.2	x	x	x	x	29.6*
c1ccc(Nc2ncnc3c2oc2ccccc23)cc1	1.8	5.0	-2.5	x	87.7*	-7.5
O=C(C[C@@H]1CC[C@@H](NC(=O)CC2CC2)[C@@H](CO)O1)NCC(F)(F)F	x	x	x	x	0.8	x
O=C(Nc1ccc2c(c1)C(=O)NC2=O)c1ccc(Cl)s1	-6.1	4.6	5.8	x	-0.8	1.1
Cc1cccc(C)c1NC(=O)CN(C)C(=O)c1ccc(NS(=O)(=O)c2ccc3[nH]c(=O)[nH]c3c2)cc1	-2.1	9.9	2.4	10.4	0.1	12.8*
Cc1cc(C)cc(OCC(=O)Nc2ccc3c(c2)C(=O)c2ccccc2C3=O)c1	-0.1	5.6	31.4*	4.5	x	13.8*
SMILES	SMARCA2 activ	SKN-1 inh	NadD inh	Vif imaging	esBAF inh	GRIN3A LBD mod
Cc1ccc(Cc2nc3ccccc3[nH]2)cc1	3.0	-8.7	-7.4	-9.3	15.5	-2.2
CC(C)(C)c1ccc(C(=O)Nc2nnc(Cc3c[nH]c4ccccc34)s2)cc1	-2.1	1.3	12.9	-5.0	2.5	25.7*
Cc1csc(NC(=O)Nc2cccc(Cl)c2)n1	3.7	-1.3	-5.3	x	88.3*	27.9*
C=CCn1c(N)c(C(=O)NCCC2=CCCCC2)sc1=S	0.2	14.0	-7.9	9.7	46.9*	-2.9
C[C@H](CO)N1C[C@H](C)[C@@H](CN(C)CC2CCOCC2)Oc2ncc(C#Cc3ccccc3)cc2C1=O	x	x	x	x	-3.8	x
C=CCn1c(NS(=O)(=O)c2ccccc2)c(S(=O)(=O)c2ccc(C)cc2)c2nc3ccccc3nc21	-0.5	-0.1	-1.5	-8.3	-5.1	10.8*
COc1ccccc1NC(=O)Nc1ccc(F)c(F)c1	1.6	6.2	-4.0	-14.0	22.1	23.0*
O=C(Nc1cccc(O)c1)c1cc2nc(-c3ccccc3)cc(-c3ccccc3)n2n1	-1.9	2.4	21.1	-4.4	x	20.3*
O=C(Nc1ccc2nsnc2c1)NC1CCCCC1	4.6	-16.2	-4.7	1.6	60.1*	-3.3
C[C@@H]1CN([C@H](C)CO)C(=O)c2cc(NC(=O)CCC(F)(F)F)ccc2O[C@@H](C)CCCCO[C@@H]1CN(C)C	x	x	x	x	2.0	x
Cc1ccc(/C=C2\SC(=S)N(CCC(=O)NNC(=O)c3cccnc3)C2=O)cc1	1.0	6.2	12.8	2.0	x	9.9
Cc1ccccc1C(=O)Oc1ccc2ccc(O)cc2c1	6.3	16.5	-4.9	-2.8	61.6*	-3.7
CC(Oc1ccccc1)C(=O)Nc1cccc(-c2nc3ccccc3[nH]2)c1 (stereo not given)	1.3	1.6	4.3	-17.4	45.9*	-8.4
CC(=O)Oc1c(I)cc(I)cc1C(=O)Nc1ccc(Cl)cc1	-1.5	3.3	13.1	-8.4	6.5	16.1*
CCC(=O)N(CC)C[C@H]1[C@H](c2ccc(-c3cccnc3)cc2)[C@@H](CO)N1C(C)=O	x	x	x	x	-0.8	x
COC(=O)c1ccc2nc(-c3ccc(Cl)cc3)c(Cc3ccsc3)n2c1	-1.2	0.2	10.9	x	x	x
COc1ccc(C(=O)Nc2ccc3[nH]ncc3c2)cc1	5.1	7.0	-6.2	-1.8	-14.6	11.7*
COc1cc(/C=N/NC(=O)c2cc3ccccc3[nH]2)ccc1O	-3.1	24.6	-0.3	-2.5	22.6	33.8*
CC1(C)CC(=Cc2ccccc2[N+](=O)[O-])C(=O)c2ccccc21	7.9*	33.5	-0.5	x	12.4	x
O=C(Nc1ccc2[nH]ncc2c1)c1cccc(F)c1	4.2	-5.9	-4.3	-1.5	24.2	6.2
CCOC(=O)c1c(C)[nH]c(C(=O)OCc2ccc(C)cc2)c1C	3.7	8.5	3.0	-3.1	x	-11.5
COc1cc(/C=N/Nc2nc(C)cc(C)n2)ccc1O	-2.6	5.2	-6.1	x	-1.0	x
Cc1ccc(S(=O)(=O)NCC[C@H]2CC[C@@H](NC(=O)c3ccccn3)[C@@H](CO)O2)cc1	x	x	x	x	-3.1	x
O=C(CC1SC(=O)N(c2ccccc2)C1=O)Nc1ccc(Br)cc1 (stereo not given)	2.9	11.0	-5.2	13.7	x	29.7*
